Our source for the max response, negative = inhibition and Potency values is PubChem BioAssay AID720504 (National Center for Advancing Translational Sciences (NCATS), 2013).

Out of some 360,000 compounds screened, about 10,000 (2.8%) were called active. About 4% were inconclusive and are not listed. What follows is part of a selection rich in actives, with near analogues and random picks from the rest. Unmarked numbers belong to inactive results. Calls come from the whole dose curve; as a rule, active = well fitted inhibition curve with a large enough effect; inconclusive = small, poorly fitted or top-dose-only effect; inactive = flat fitted curve, though single readings scatter.
% is set by controls: 0 for no effect and ±100 for the full control effect; potency is the fitted concentration of half-maximal effect.

The target in this test is Serine/threonine-protein kinase PLK1 (Homo sapiens) (UniProt P53350). The test is described as follows: qHTS for Inhibitors of PLK1-PDB (polo-like kinase 1 - polo-box domain): Primary Screen. For max response, negative = inhibition: series mostly up to about 57 µM. Note: nearly all actives have a fitted effect of over 65% in size. The settings on record: Plk1 PBD binding of FITC phosphopeptide, fluorescence polarization. The source says: The polo-like kinase 1 (Plk1) is a member of a conserved subfamily of serine / threonine protein kinases that plays a pivotal roles in cell proliferation. It has a C-terminal non-catalytic region called the polo-box domain (PBD) that plays a crucial role in the subcellular localization of the Plk1. […] Furthermore, depletion of the overexpressed Plk1 by RNAi efficiently induces apoptotic cell death in cancer and reduces tumor growth in mouse xenograft models. Thus, targeting Plk1 is an appealing strategy for anti-cancer therapy. Therefore, this project aimed to screen the Molecular Libraries Small Molecule Repository (MLSMR) using a novel approach to find inhibitors that target the Plk1 PBD instead of the conventional N-terminal catalytic domain. This project employed a fluorescence polarization (FP) assay using a FITC-conjugated phospho-9-mer (p-9-mer) peptide and purified human Plk1 PBD protein. The identified small molecule inhibitors of Plk1 PBD can then further be developed into useful tools for biomedical and clinical research that complements or replaces current relevant disease therapy. NIH Chemical Genomics Center [NCGC] NIH Molecular Libraries Probe Centers Network [MLPCN] MLPCN Grant: MH100728 Assay Submitter (PI): Kyung Lee, NCI
Serine/threonine-protein kinase PLK1 (Homo sapiens), sequence (P53350 whole entry, looked up, the tested form may be a part): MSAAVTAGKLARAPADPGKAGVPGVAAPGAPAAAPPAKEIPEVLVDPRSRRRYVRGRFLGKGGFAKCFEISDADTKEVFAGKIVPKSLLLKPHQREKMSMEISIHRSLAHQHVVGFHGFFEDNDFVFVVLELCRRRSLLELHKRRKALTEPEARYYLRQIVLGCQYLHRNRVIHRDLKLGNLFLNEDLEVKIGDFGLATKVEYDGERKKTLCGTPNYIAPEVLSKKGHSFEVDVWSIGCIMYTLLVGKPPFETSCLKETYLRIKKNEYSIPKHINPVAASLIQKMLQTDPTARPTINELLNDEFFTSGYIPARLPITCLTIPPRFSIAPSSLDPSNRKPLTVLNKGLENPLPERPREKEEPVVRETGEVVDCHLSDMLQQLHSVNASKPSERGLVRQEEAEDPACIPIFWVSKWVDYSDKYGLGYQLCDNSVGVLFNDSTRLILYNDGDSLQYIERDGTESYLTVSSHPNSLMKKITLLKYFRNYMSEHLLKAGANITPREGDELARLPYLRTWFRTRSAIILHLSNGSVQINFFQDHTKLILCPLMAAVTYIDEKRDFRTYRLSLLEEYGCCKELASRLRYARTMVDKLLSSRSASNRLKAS
Four microliter of 25 nM FITC-p-9-mer + 60 nM Plk1 PBD in buffer solution (final concentrations 25 nM and 60 nM respectively) or 4 uL of 25 nM FITC-p-9-mer (final concentration 25 nM) in buffer will be dispensed into a 1,536 Greiner medium-binding black solid plate. Small molecules at final concentrations of 18 nM to 57 uM and positive control phospho-9-mer (sequence: Ac-PPLHSpTAI-NH2) at final concentrations 26 nM to 57 uM and phospho-13-mer (sequence: Ac-[…]pTAI-NH2) at final concentrations of 1 nM to 2.3 uM will be pin-transferred (23 nL) to the plate via a Kalypsys pin-tool robotics equipped with a 1,536-pin array. The reaction plate will be centrifuged for 1 min at 1000 rpm and incubated at room temperature for 10 min. The FITC fluorescence signals will be read using the PerkinElmer ViewLux plate reader at 480 / 20 nm excitation and 540 / 20 nm S and P polarization emission wavelengths. Reagent bottles will be kept submerged into 4 °C recirculating chiller bath and all liquid lines will be covered with aluminum foil to minimize degradation. Library plates will be screened starting from the lowest to the highest concentrations to minimize compound carryover. Vehicle only plates, with DMSO being pin-transferred instead of compound solutions, will be included regularly throughout the screen to record any systematic shifts in assay signal.
On the technique in general: In qHTS, concentration-response curves come from the screen itself.
In the case of `N#CC1=C(N)Oc2c(c(=O)oc3ccccc23)C1c1ccccc1OC(=O)c1cccs1` (stereo unspecified), the max response, negative = inhibition is -2.78%.

For `CC(=O)c1ccc(OC(NC(=O)Cc2ccccc2)C(Cl)(Cl)Cl)cc1` (stereo unspecified), the Potency is 13.4 µM (active). `COc1ccc(N2C(=O)/C(=C/c3ccco3)C(=O)NC2=S)cc1`: the Potency is 2.67 µM (active).

For `COc1ccccc1C1=NCc2nnc(CSC)n2-c2ccc(Cl)cc21`, the max response, negative = inhibition is 2.66%. `CN1CCC(N(C)Cc2cccnc2)CC1`: the max response, negative = inhibition was -7.61%. The same measure, in the same setting: the value for `COC(=O)C1=C(c2ccc(OCc3ccccc3)cc2)C[C@@H]2CC[C@H]1N2C(=O)NCc1cccc(F)c1` was -7.41%. Consider `CCN(CC)C(=O)Oc1ccc(NC(=O)N2CCOCC2)cc1`, for which the max response, negative = inhibition is -7.81%. Same read-out and setting: the value for `OC1/C(=C/c2ccc(C(F)(F)F)cc2)N2CCC1CC2` (stereo unspecified) was 3.89%; that for `CCOC(=O)C1(Cc2ccc(Cl)cc2)CCN(C(C)CCn2cccn2)CC1` (stereo unspecified) was -2.75%.

For the compound `COc1ccccc1CN1CCN(C(=O)Cc2ccccc2)CC1`, the max response, negative = inhibition is 3.36%. With `O=C1NC(=O)N(Cc2ccco2)C(=O)/C1=C\c1ccc(-c2ccc(F)cc2)o1`, the Potency is 0.423 µM (active). Same read-out and setting: the same measure for `COc1cccc(N2C(=O)NC(=O)/C(=C\c3ccc([N+](=O)[O-])s3)C2=O)c1`: 5.32 µM (active). For `COc1cccc(N2C(=O)NC(=O)/C(=C\c3cn(C)c4ccccc34)C2=O)c1`, the Potency was 9.47 µM (active). Regarding `c1cc2c(c(NC3=NCCCS3)c1)CCCC2`, the max response, negative = inhibition is -11.8%. `CCn1cc(CN2CCCC(C(=O)c3cccc(C(F)(F)F)c3)C2)cn1` (stereo unspecified): the max response, negative = inhibition is -6.76%. Still for that read-out and setting: the same measure for `O=C(N/N=C/c1c(O)n(Cc2ccccc2)c(=O)[nH]c1=O)c1ccccc1`: -9.07%. Still for that read-out and setting: the same measure for `CC(=O)Cc1ccc(OC(C)C)cc1`: 1.86%; for `CN(C)C(=O)Oc1cc(=O)n2c3c(cccc13)CCC2`: -13.7%; for `CC(=NCC1CCCO1)c1c(O)n(-c2ccccc2)c(=O)[nH]c1=O` (stereo unspecified): -9.8%. Still for that read-out and setting: the value for `CC(c1ccccc1)(c1ccccc1)c1ccncc1` was -1.65%. Consider `O=c1c2ccccc2nc(CBr)n1-c1ccc(Cl)cc1`, for which the max response, negative = inhibition is -5.73%. On the same count and under the same terms, the same measure for `CC1=C(C(=O)Nc2ccccc2)SCCO1`: -5.57%. Same read-out and setting: the value for `S=C(NCCc1ccccc1)N1Cc2cc(N3CCOCC3)ccc2-n2nncc2C1` was -7.87%; that for `CCOC(=O)C(O)(c1ccc(N)c(OC)c1)C(F)(F)F` (stereo unspecified) was -1.46%; that for `CCOC(=O)CNC(=O)N1Cc2cc(N3CCCCC3)ccc2-n2nncc2C1` was -3.84%. Consider `C[N+]1(C)CCOC(O)(c2ccc(-c3ccc(C4(O)C[N+](C)(C)CCO4)cc3)cc2)C1` (stereo unspecified), for which the max response, negative = inhibition is -17.9%. For the compound `O=C1NCN(c2ccccc2)C12CCN(C(c1cccs1)c1nnnn1C1CCCCC1)CC2` (stereo unspecified), the max response, negative = inhibition is -2.86%. Take `CN(C)C(=O)Oc1ccc(NC(=O)N2CCOCC2)cc1`: the max response, negative = inhibition was -3.11%. As to `COC(=O)N(c1ccc(OC)cc1)P1(=S)OCCC(C)O1` (stereo unspecified), the Potency was 2.67 µM (active).

As to `OC(CNC1CCCCC1)c1ccccc1` (stereo unspecified), the max response, negative = inhibition was -2.72%. For the compound `CCC(=O)OC(Cc1ccccc1)(c1ccccc1)C(C)CN(C)C` (stereo unspecified), the max response, negative = inhibition is -11.9%. The same measure, in the same setting: the value for `O=C(CCCn1c(=O)[nH]c2cc(Cl)ccc2c1=O)N1CCC2(CC1)OCCO2` was -6.33%. Regarding `Nc1ccc([N+](=O)[O-])cc1`, the max response, negative = inhibition is -16%. On the same count and under the same terms, the value for `CCC(C)n1c(O)c(/C=N/Nc2nc3c(c(=O)n(C)c(=O)n3C)n2C)c(=O)[nH]c1=S` (stereo unspecified) was -11.1%; that for `Cc1ccc(-n2c(C)cc(/C=C3\C(=O)NC(=O)N(C)C3=O)c2C)cc1C` was -15.6%; that for `O=C(COc1ccc2ccccc2c1)N1CCN(Cc2ccncc2)CC1` was -21.6%. Consider `O=c1c2ccccc2nc(-c2ccc(Cl)cc2Cl)n1-c1ccncc1`, for which the max response, negative = inhibition is -3.78%. With `CCOP(=O)(OCC)C(NC(=O)c1ccc(OC)cc1)C(Cl)(Cl)Cl` (stereo unspecified), the max response, negative = inhibition was 1.87%. The same measure, in the same setting: the same measure for `CCC(=NCc1ccco1)c1c(O)n(Cc2ccccc2)c(=O)[nH]c1=O`: -18.9%; for `CC(C)c1ccc(O)c(CN2CCN(c3ccccc3)CC2)c1`: 6.47%.

For the compound `COc1ccc(CN2C(=O)NC(=O)/C(=C\c3ccc(OC)c(OC)c3OC)C2=O)cc1`, the Potency was 7.52 µM (active).

For `CCOC(=O)C1CN(C)CCC1=O` (stereo unspecified), the max response, negative = inhibition was -5.51%. `CN(C)CC1Oc2ccccc2OC1(O)c1ccccc1` (stereo unspecified): the Potency is 5.32 µM (active).

Regarding `Cc1cc(C)c2c(c1)NP(=S)(c1ccccc1)N2` (stereo unspecified), the max response, negative = inhibition was -17.9%. Still for that read-out and setting: the value for `CCOC(=O)C1=C(C)OC(N)=C(C(=O)OC)C12C(=O)Nc1ccc(Br)cc12` (stereo unspecified) was 0.0447%; that for `Cc1ccc(N(C)C(=O)Oc2cccc3ccc(C)nc23)cc1` was 0.137%.
